The source of these data is PubChem BioAssay AID2284339 (EPA ToxCast).

In general, AC50 refers to the concentration at which the activity in the assay is half-maximal.

Where “and” joins values, the source holds several entries; their conditions need not be identical. Equal values may be shown once. Calls of active or inactive are those of the source. Rule for the calls: active = hit-call score of the fitted dose curve at least 0.9, where 1 is the maximum; inactive = score below 0.9.

This experiment relates to NCBI gene 100038242. The experiment can be described thus: CCTE_GLTED_xDIO3: CCTE's Xenopus Iodothyronine Deiodinase Type 3 (xDIO3) Inhibition Assay, Great Lakes Toxicology and Ecology Division (GLTED) Lab. How it is done: CCTE_GLTED_xDIO3 is a cell-free, single-readout assay designed to test the inhibitory activity of chemicals toward Xenopus (frog) iodothyronine Deiodinase Type 3 (DIO3) enzyme. Enzyme is incubated in presence of test chemical for 3 hours during which uninhibited enzyme liberates free iodide from substrate. Free iodide is measured in a second step using the Sandell-Kolthoff method.CCTE_GLTED_xDIO3 is the assay component measured from the CCTE_GLTED_xDIO assay. It is designed to make measurements of enzyme activity, a form of enzyme reporter, as detected with absorbance signals by spectrophotometry.Data from the assay component CCTE_GLTED_xDIO3 was analyzed at the assay endpoint CCTE_GLTED_xDIO3 in the positive analysis fitting direction relative to DMSO as the negative control and baseline of activity. Using a type of enzyme reporter, loss-of-signal activity can be used to understand deiodinase Type 3 activity. To generalize the intended target to other relatable targets, this assay endpoint is annotated to the 'deiodinase' intended target family, where the subfamily is 'deiodinase Type 3'.
[…]
For `O=S(=O)(O)C(F)(F)C(F)(F)C(F)(F)C(F)(F)C(F)(F)C(F)(F)C(F)(F)C(F)(F)F`, the concentration at half-maximal activity (AC50) is 142 µM (active) and 160 µM (active).
To `O=C(O)C(F)(F)C(F)(F)C(F)(F)C(F)(F)C(F)(F)C(F)(F)C(F)(F)C(F)(F)C(F)(F)C(F)(F)F` belongs 27.7 µM (active).
The same measure for `COC(=O)C(F)(F)C(F)(F)OC(F)(C(F)(F)F)C(F)(F)OC(F)=C(F)F` (stereo not given): 7.65 µM (active); for `O=C(O)C(F)(F)C(F)(F)C(F)(F)C(F)(F)C(F)(F)C(F)(F)C(F)(F)C(F)(F)C(F)(F)F`: 147 µM (active); for `C=CC(=O)OCC(F)(F)C(F)F`: 19.8 µM (active).
